Laboratory results: PubChem BioAssay AID1159580 (chemical genetic matrix, 2015)
Several values for one entry are separate records, joined by “and”; a condition that tells them apart may be missing. Equal entries are not always repeated. About 2,000 (36%) of roughly 5,500 compounds were called active. Not shown: some 18% with an inconclusive outcome. No stated cut-off is given here; in the data, active means normalized growth mostly below about 0.91 (no sharp cut-off); inconclusive means no clear call, values can overlap the other calls; inactive means mostly above about 0.92. The list shows a part of the results.

Test: chemical genetic growth profiling, strain panel (AID 1159580);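 further: tested at 20 µM; growth read once vehicle control cultures reached saturation at 30 °C; 1 = growth at the plate median or of vehicle wells; lower values mean less growth of the strain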
Details: S. cerevisiae deletion strains, growth OD

Measured: normalized growth

COc1ccc(C2Sc3ccccc3N(CCN(C)C)C(=O)C2OC(C)=O)cc1 (stereo not given)
inactive: locus YAL013W, strain DEP1, hits give low values 1 | locus YAL021C, strain ccr4, hits give low values 0.985 | locus YAL026C, strain drs2, hits give low values 0.969 | locus YAL030W, strain snc1, hits give low values 0.986 | locus YBL061C, strain skt5, hits give low values 0.987 | locus YBR009C, strain hhf1, hits give low values 1.01 | locus YBR021W, strain FUR4, hits give low values 1.04 | locus YBR023C, strain chs3, hits give low values 0.988 | locus YBR171W, strain sec66, hits give low values 0.966 | locus YBR229C, strain ROT2, hits give low values 1.01 | locus YBR231C, strain swc5, hits give low values 0.919 | locus YBR279W, strain paf1, hits give low values 0.977 | locus YCL011C, strain gbp2, hits give low values 0.971 | locus YCL016C, strain dcc1, hits give low values 0.999 | locus YCL029C, strain bik1, hits give low values 1.03 | locus YCL069W, strain vba3, hits give low values 0.975 | locus YCR088W, strain abp1, hits give low values 0.979 | locus YDL005C, strain med2, hits give low values 0.953 | locus YDL035C, strain GPR1, hits give low values 1.02 | locus YDL040C, strain nat1, hits give low values 0.975 | locus YDL074C, strain BRE1, hits give low values 1.04 | locus YDL101C, strain DUN1, hits give low values 1.01 | locus YDL134C, strain PPH21, hits give low values 1.01 | locus YDL185W, strain tfp1, hits give low values 1.04 | locus YDL192W, strain arf1, hits give low values 1.04 | locus YDR001C, strain nth1, hits give low values 0.949 | locus YDR069C, strain doa4, hits give low values 0.963 | locus YDR101C, strain arx1, hits give low values 1.03 | locus YDR137W, strain rgp1, hits give low values 1.01 | locus YDR150W, strain NUM1, hits give low values 1.01 | locus YDR159W, strain sac3, hits give low values 0.981 | locus YDR162C, strain NBP2, hits give low values 1.01 | locus YDR195W, strain ref2 0.923 | locus YDR297W, strain sur2, hits give low values 0.989 | locus YDR318W, strain mcm21, hits give low values 1.03 | locus YDR334W, strain swr1, hits give low values 0.917 | locus YDR335W, strain msn5, hits give low values 0.943 | locus YDR388W, hits give low values 1.03 | locus YDR392W, strain spt3, hits give low values 1.02 | locus YDR502C, strain sam2, hits give low values 1.03 | locus YEL003W, strain gim4, hits give low values 0.978 | locus YEL037C, strain rad23, hits give low values 0.97 | locus YEL061C, strain CIN8 (second series), hits give low values 0.943 | locus YEL061C, strain CIN8, hits give low values 1.01 | locus YER015W, strain faa2, hits give low values 0.962 | locus YER016W, strain bim1, hits give low values 0.993 | locus YER110C, hits give low values 1.05 | locus YER111C, strain swi4, hits give low values 0.953 | locus YER155C, strain BEM2 (second series), hits give low values 0.986 | locus YER155C, strain BEM2, hits give low values 1.01 | locus YER167W, strain BCK2, hits give low values 1.03 | locus YFR010W, strain ubp6, hits give low values 0.938 | locus YGL078C, strain dbp3, hits give low values 1.03 | locus YGL086W, strain mad1, hits give low values 1.02 | locus YGL167C, strain pmr1, hits give low values 1.01 | locus YGL173C, strain kem1, hits give low values 1.01 | locus YGL227W, strain vid30, hits give low values 0.984 | locus YGL240W, strain doc1, hits give low values 0.983 | locus YGL248W, strain PDE1, hits give low values 1.01 | locus YGL253W, strain hxk2, hits give low values 0.959 | locus YGR078C, strain PAC10, hits give low values 1.01 | locus YGR135W, strain pre9, hits give low values 1.02 | locus YGR229C, strain SMI1, hits give low values 1.05 | locus YGR252W, strain gcn5, hits give low values 1.06 | locus YHR013C, strain ard1, hits give low values 0.979 | locus YHR027C, strain rpn1, hits give low values 0.977 | locus YHR030C, strain SLT2, hits give low values 1.01 and 1.04 | locus YHR079C, strain IRE1 (second series), hits give low values 1.03 | locus YHR079C, strain IRE1, hits give low values 1.01 | locus YHR094C, strain hxt1, hits give low values 1.03 | locus YHR129C, strain ARP1, hits give low values 1.01 | locus YHR142W, strain chs7, hits give low values 0.972 | locus YHR200W, strain rpn10, hits give low values 1.04 | locus YIL066C, strain RNR3, hits give low values 1.01 | locus YIL073C, strain SPO22, hits give low values 1.12 | locus YIL125W, strain kgd1, hits give low values 1.03 | locus YIR030C, strain dcg1, hits give low values 1.04 | locus YJL092W, strain hpr5, hits give low values 0.99 | locus YJL095W, strain BCK1 (second series), hits give low values 0.973 | locus YJL095W, strain BCK1, hits give low values 1.03 and 1.01 | locus YJL115W, strain asf1, hits give low values 0.949 | locus YJL129C, strain trk1, hits give low values 0.925 | locus YJL134W, strain LCB3, hits give low values 1 | locus YJL154C, strain vps35, hits give low values 0.982 | locus YJL164C, strain tpk1, hits give low values 0.996 | locus YJL166W, strain qcr8, hits give low values 0.986 | locus YJL168C, strain set2, hits give low values 1.04 | locus YJL187C, strain SWE1 (second series), hits give low values 1.01 | locus YJR066W, strain TOR1, hits give low values 0.942 | locus YJR075W, strain HOC1, hits give low values 1.02
